According to PMC5540273 (PLoS ONE, 2017):

Key:
Conditions in all cases: concentration: 1 μM, replicates: in singlicate; n = 1
NIM1 = test system: T1, NIM1
T1 construct: gene MGC42105

NLK = test system: NLK
OSR1 = test system: T2, OSR1
T2 construct: gene OXSR1

PAK1 = test system: PAK1
PAK2 = test system: PAK2
PAK3 = test system: PAK3
PAK4 = test system: PAK4
PAK6 = test system: PAK6
PAK7 = test system: PAK7
PCTK1 = test system: T3, PCTK1
T3 construct: gene CDK16

PCTK2 = test system: T4, PCTK2
T4 construct: gene CDK17

PCTK3 = test system: T5, PCTK3
T5 construct: gene CDK18

PDGFRA = test system: PDGFRA
PDGFRB = test system: PDGFRB
PDPK1 = test system: PDPK1
PFTAIRE2 = test system: PFTAIRE2
PFTK1 = test system: T6, PFTK1
T6 construct: gene CDK14

PHKG1 = test system: PHKG1
PHKG2 = test system: PHKG2
PIK3C2B = test system: PIK3C2B
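Note: KINOMEscan kinase panel screen.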

Compound | %Inh (NIM1) [%] | %Inh (NLK) [%] | %Inh (OSR1) [%] | %Inh (PAK1) [%] | %Inh (PAK2) [%] | %Inh (PAK3) [%] | %Inh (PAK4) [%] | %Inh (PAK6) [%] | %Inh (PAK7) [%] | %Inh (PCTK1) [%] | %Inh (PCTK2) [%] | %Inh (PCTK3) [%] | %Inh (PDGFRA) [%] | %Inh (PDGFRB) [%] | %Inh (PDPK1) [%] | %Inh (PFTAIRE2) [%] | %Inh (PFTK1) [%] | %Inh (PHKG1) [%] | %Inh (PHKG2) [%] | %Inh (PIK3C2B) [%]
O=c1[nH]cc(-c2ccc(N3CCOCC3)cc2)c2sc(-c3cn[nH]c3)cc12 [GSK2276055] | 30 | 0 | 1 | 8 | 26 | 0 | 0 | 17 | 31 | 4 | 28 | 15 | 32 | 63 | 0 | 34 | 42 | 0 | 6 | 9
Cl.c1ccc(-c2ccc3c(Nc4ccc5[nH]ncc5c4)ccnc3c2)nc1 [GW440137] | 14 | 28 | 5 | 10 | 0 | 0 | 0 | 3 | 0 | 2 | 14 | 20 | 90 | 89 | 0 | 12 | 19 | 0 | 0 | 3
COc1cc(Nc2ncc3c(C)nc(-c4cc5ccccc5[nH]4)n3n2)cc(OC)c1OC [GW869516] | 0 | 0 | 0 | 5 | 22 | 69 | 33 | 23 | 28 | 0 | 32 | 6 | 0 | 29 | 0 | 0 | 4 | 27 | 0 | 0
Cl.NC(=O)c1cccc(Nc2nccc(Nc3ccc(Oc4c(Cl)cccc4Cl)c(Cl)c3)n2)c1 [GW659009] | 7 | 0 | 15 | 34 | 8 | 72 | 0 | 0 | 0 | 0 | 0 | 0 | 0 | 36 | 0 | 15 | 0 | 0 | 0 | 0
O=C(NC1CCN(c2ccnc(Nc3ccc(F)cc3)n2)C1)c1cc2ccccc2s1 (centres unmarked) [GSK1379716] | 34 | 31 | 11 | 18 | 16 | 19 | 0 | 0 | 4 | 0 | 11 | 32 | 0 | 28 | 0 | 25 | 13 | 19 | 7 | 0
Cn1cc(-c2ccc3c(c2)CCN3C(=O)Cc2cccc(F)c2)c2c(N)ncnc21 [GSK2603358] | 24 | 0 | 37 | 0 | 0 | 31 | 0 | 0 | 0 | 4 | 0 | 17 | 78 | 99.8 | 0 | 12 | 18 | 1 | 0 | 80
Cl.Cl.NCC(NC(=O)c1cc(-c2ccccc2)c(-c2ccnc3[nH]ccc23)s1)c1ccccc1 (centres unmarked) [GSK1321561] | 50 | 55 | 15 | 4 | 0 | 30 | 0 | 12 | 44 | 7 | 0 | 0 | 0 | 45 | 20 | 6 | 17 | 0 | 0 | 0
Fc1ccc(-c2ncn(C3CCNCC3)c2-c2ccnc(Oc3ccc(-c4ccccc4)cc3)n2)cc1 [SB-245391] | 42 | 52 | 36 | 25 | 18 | 22 | 14 | 25 | 0 | 16 | 1 | 2 | 23 | 12 | 21 | 13 | 9 | 0 | 0 | 27
COc1cccc(-c2ccc3c(NC(=O)C4CC4)n[nH]c3n2)c1 [SB-710903] | 46 | 49 | 13 | 0 | 0 | 1 | 0 | 0 | 8 | 10 | 19 | 30 | 0 | 34 | 0 | 10 | 25 | 0 | 0 | 0
Nc1n[nH]c2cnc(-c3ccccc3)cc12 [SB-642124] | 29 | 31 | 12 | 21 | 15 | 34 | 0 | 0 | 6 | 11 | 0 | 10 | 0 | 21 | 0 | 3 | 19 | 0 | 0 | 0
